Inconclusive results are not listed. Entries that show only a call come without a potency. Active and inactive are the calls of the source. Calls follow the shape of the dose curve; as a rule, active = well fitted inhibition curve with a large enough effect; inconclusive = small, poorly fitted or top-dose-only effect; inactive = flat fitted curve, though single readings scatter.
tested on: CP329; assay: qHTS profiling for inhibitors of Plasmodium falciparum proliferation (AID 504749); also: nearly all actives have a fitted effect of over 60% in size; conditions: P. falciparum in erythrocytes, SYBR Green DNA, 72 h; series mostly up to 28.7 µM
Summary of the method: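 Readout was DNA-dye fluorescence from lysed cultures, ex 485/em 535 nm. Parasitized red cells had grown 72 h with compound; data scaled between 0.29 uM artemisinin and DMSO wells and corrected using vehicle-only plates.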
Potency is read from the fitted curve at half-maximal effect.

SMILES	Potency
Cc1ccccc1	inactive
CC1(C)S[C@@H]2[C@H](NC(=O)[C@@H](NC(=O)N3CCNC3=O)c3ccccc3)C(=O)N2[C@H]1C(=O)O	inactive
CC1=C(/C=C/C(C)=C/C=C/C(C)=C/C=C/C=C(C)/C=C/C=C(C)/C=C/C2=C(C)CCCC2(C)C)C(C)(C)CCC1	inactive
CCCC(=O)O[C@]1(C(=O)CCl)[C@H](C)C[C@@H]2[C@H]3CCC4=CC(=O)C=C[C@]4(C)[C@@]3(F)C(=O)C[C@@]21C	1900 nM (active)
CCC(=O)NCCC1CCc2ccc3c(c21)CCO3 (stereo unspecified)	inactive
Cc1cc(C(=O)NNCc2ccccc2)no1	inactive
Cc1ccccc1OCC(O)CNCCOc1ccc(C(N)=O)cc1 (stereo unspecified)	inactive
CCCCCCCCCCCCCC[n+]1ccc(C)cc1	4260 nM (active)
COC(F)(F)C(Cl)Cl	inactive
CCCCCCCCCCCC[n+]1ccc2ccccc2c1	601 nM (active)
O=C(O)CCC(=O)C(=O)O	inactive
O=C(O)CN(CCN(CC(=O)O)CC(=O)O)CC(=O)O	inactive
COc1ccc2c3c1O[C@H]1C[C@@H](O)C=C[C@@]31CCN(C)C2	inactive
C=CCSSSCC=C	inactive
COC(C(=O)C(O)C(C)O)C1Cc2cc3cc(OC4CC(OC5CC(O)C(O)C(C)O5)C(O)C(C)O4)c(C)c(O)c3c(O)c2C(=O)C1OC1CC(OC2CC(OC3CC(C)(O)C(O)C(C)O3)C(O)C(C)O2)C(O)C(C)O1 (stereo unspecified)	2130 nM (active)
CCNC(=O)[C@@H]1CCCN1C(=O)[C@H](CCCN=C(N)N)NC(=O)[C@H](CC(C)C)NC(=O)[C@@H](Cc1c[nH]c2ccccc12)NC(=O)[C@H](Cc1ccc(O)cc1)NC(=O)[C@H](CO)NC(=O)[C@H](Cc1c[nH]c2ccccc12)NC(=O)[C@H](Cc1cnc[nH]1)NC(=O)[C@@H]1CCC(=O)N1	8490 nM (active)
